# Experimental data as given in PubChem BioAssay.
# Calls of active or inactive are those of the source.
# Tests used:
# [1] = E. coli DRC41 culture turbidity changes, primary screen, E. coli filamentation inducer project, strain DRC41, OD650, 48 h (AID 1152);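 note: E. coli MC1000 strain DRC41 lacking acrAB efflux pump and sulA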; conditions: E. coli DRC41 (acrAB sulA), higher = more signal, called active from +8 up or from −8 down
# [2] = small-molecule binders of probe aLefty1, primary screen, biochemical, small-molecule microarray, 635/667 nm fluorescence (AID 1153); conditions: higher = more signal;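 note: score merges spot fluorescence with signal-to-noise ratio from the scanned slide images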
# [3] = PSAC antagonists in infected red cells, primary screen, cell-based, P. falciparum Indochina, OD700, 1 h (AID 1154); conditions: P. falciparum Indochina infected RBC osmotic lysis, higher = more signal, called active from +8 up or from −8 down
# [4] = PSAC antagonists in infected red cells, primary screen, cell-based, P. falciparum Indochina, OD700, 2 h (AID 1155);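 note: lysis reports solute entry through the parasite surface anion channel PSAC; channel blockers reduce lysis of infected cells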; conditions: P. falciparum Indochina infected erythrocytes, osmotic lysis OD700; higher = more signal, called active from +8 up or from −8 down
# [5] = osmotic lysis modulators in infected erythrocytes, primary screen, PSAC antagonist project, cell-based, P. falciparum Indochina, OD700, 3 h (AID 1156); conditions: higher = more signal, called active from +8 up or from −8 down
# [6] = PSAC antagonists in infected red cells, primary screen, cell-based, P. falciparum Indochina, OD700, 18 h (AID 1157); conditions: P. falciparum Indochina infected erythrocytes, osmotic lysis OD700, 18 h; higher = more signal, called active from +8 up or from −8 down
# [7] = modulators of S6 phosphorylation in cells, primary screen, cell-based, A549, cytoblot, luminescence, serum-stimulated (AID 1158); conditions: A549 phospho-S6 cytoblot, 5 h, higher = more signal;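 note: serum-stimulated A549 lung adenocarcinoma cells; signal is phosphorylated S6 detected by cytoblot immunostaining with HRP secondary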
# [8] = molecular target: NADPH oxidase 2 (Homo sapiens) (UniProt P04839); assay: NOX2-dependent H2O2 signal modulators, primary screen, NOX inhibitor project, cell-based, HEK293-NOX2, PMA-stimulated, Amplex Red fluorescence (AID 1159); conditions: 45 min, higher = more signal, called active from +8 up or from −8 down; note: test concentration not given here
# Sequence of NADPH oxidase 2 (Homo sapiens) (P04839 whole entry, looked up): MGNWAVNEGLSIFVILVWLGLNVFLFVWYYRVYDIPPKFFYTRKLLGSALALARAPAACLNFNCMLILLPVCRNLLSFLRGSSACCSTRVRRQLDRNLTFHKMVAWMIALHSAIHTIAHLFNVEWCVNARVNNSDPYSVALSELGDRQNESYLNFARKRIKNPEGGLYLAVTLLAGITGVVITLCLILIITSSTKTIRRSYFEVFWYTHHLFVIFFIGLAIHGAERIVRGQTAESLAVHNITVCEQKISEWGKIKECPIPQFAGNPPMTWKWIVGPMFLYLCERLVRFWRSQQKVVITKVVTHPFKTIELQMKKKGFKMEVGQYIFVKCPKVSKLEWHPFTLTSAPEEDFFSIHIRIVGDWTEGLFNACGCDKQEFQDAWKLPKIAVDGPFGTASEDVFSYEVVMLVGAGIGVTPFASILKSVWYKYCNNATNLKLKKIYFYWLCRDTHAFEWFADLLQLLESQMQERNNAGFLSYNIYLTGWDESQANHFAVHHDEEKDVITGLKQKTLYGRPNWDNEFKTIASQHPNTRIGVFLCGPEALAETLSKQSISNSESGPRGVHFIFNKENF
# [9] = molecular target: NADPH oxidase 4 (Homo sapiens) (UniProt Q9NPH5); assay: NOX4-dependent H2O2 signal modulators, primary screen, NOX inhibitor project, cell-based, HEK293-NOX4, tetracycline-induced, Amplex Red fluorescence (AID 1160); conditions: 45 min, higher = more signal, called active from +8 up or from −8 down
# Sequence of NADPH oxidase 4 (Homo sapiens) (Q9NPH5 whole entry, looked up): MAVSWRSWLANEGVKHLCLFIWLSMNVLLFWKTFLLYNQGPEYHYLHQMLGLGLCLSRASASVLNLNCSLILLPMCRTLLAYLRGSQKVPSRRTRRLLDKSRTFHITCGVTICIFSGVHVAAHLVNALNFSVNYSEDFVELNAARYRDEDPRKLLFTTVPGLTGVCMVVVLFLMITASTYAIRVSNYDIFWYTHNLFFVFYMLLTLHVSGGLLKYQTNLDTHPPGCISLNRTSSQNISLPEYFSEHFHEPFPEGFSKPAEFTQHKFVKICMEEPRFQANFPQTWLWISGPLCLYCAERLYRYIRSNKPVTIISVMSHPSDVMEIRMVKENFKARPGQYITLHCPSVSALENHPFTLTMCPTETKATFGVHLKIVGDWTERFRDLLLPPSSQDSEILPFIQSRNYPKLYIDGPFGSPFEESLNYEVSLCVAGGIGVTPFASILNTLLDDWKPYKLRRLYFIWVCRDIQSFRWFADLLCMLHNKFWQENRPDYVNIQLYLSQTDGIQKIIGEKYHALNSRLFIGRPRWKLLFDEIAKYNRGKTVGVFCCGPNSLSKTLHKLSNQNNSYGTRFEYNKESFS
# [10] = molecular target: NADPH oxidase 5 (Homo sapiens) (UniProt Q96PH1); assay: NOX5-dependent H2O2 signal modulators, primary screen, NOX inhibitor project, cell-based, HEK293-NOX5, Amplex Red fluorescence (AID 1161); conditions: HEK293-NOX5, ionomycin, 45 min, higher = more signal
# Sequence of NADPH oxidase 5 (Homo sapiens) (Q96PH1 whole entry, looked up): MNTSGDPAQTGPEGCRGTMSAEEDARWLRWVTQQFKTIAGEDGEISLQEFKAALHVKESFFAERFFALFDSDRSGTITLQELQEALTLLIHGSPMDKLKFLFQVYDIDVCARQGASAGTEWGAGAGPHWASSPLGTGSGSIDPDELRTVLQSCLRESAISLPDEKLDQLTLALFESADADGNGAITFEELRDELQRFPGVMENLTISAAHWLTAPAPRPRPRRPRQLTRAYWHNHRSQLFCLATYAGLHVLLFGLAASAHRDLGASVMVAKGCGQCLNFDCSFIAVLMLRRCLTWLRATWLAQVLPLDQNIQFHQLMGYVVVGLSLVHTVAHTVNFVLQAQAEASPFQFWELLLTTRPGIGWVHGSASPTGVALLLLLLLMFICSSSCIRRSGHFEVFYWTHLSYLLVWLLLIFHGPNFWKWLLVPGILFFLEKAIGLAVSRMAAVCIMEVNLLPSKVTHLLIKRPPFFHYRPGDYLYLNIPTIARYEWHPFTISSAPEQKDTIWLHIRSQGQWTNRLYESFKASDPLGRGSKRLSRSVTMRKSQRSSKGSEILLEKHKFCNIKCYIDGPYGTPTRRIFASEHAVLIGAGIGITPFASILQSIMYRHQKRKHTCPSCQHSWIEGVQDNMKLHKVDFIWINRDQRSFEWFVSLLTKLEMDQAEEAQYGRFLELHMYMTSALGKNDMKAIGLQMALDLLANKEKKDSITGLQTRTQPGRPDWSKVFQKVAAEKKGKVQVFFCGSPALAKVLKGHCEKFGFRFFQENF
SMILES,z-score [1],composite z-score [2],z-score [3],z-score [4],z-score [5],z-score [6],z-score [7],z-score [8],z-score [9],z-score [10]
C[N+](C)(C)CCCC[C@@H]1NC(=O)[C@@H]2C[C@H](C(=O)O)[C@H](c3cccc(OCCO)c3)N2C1=O,1.03 (inactive),-0.286,2.2 (inactive),0.157 (inactive),-1.84 (inactive),0.276 (inactive),1.44,1.83 (inactive),0.877 (inactive),1.01
CC[C@@H]1[C@@H]2C3C(=O)N(CC)C(=O)C3CC(=O)[C@@H]2[C@H](c2ccc(C)cc2)N1S(=O)(=O)c1ccc(C)cc1 (stereo not given in full),1.29 (inactive),-0.149,1.39 (inactive),0.0985 (inactive),-0.511 (inactive),-1.35 (inactive),1.04,1.04 (inactive),0.451 (inactive),2.06
O=C1O[C@H](c2ccccc2)[C@H](c2ccccc2)N2[C@H]1[C@@H](C(=O)N1CCN(c3ncccn3)CC1)[C@]1(C(=O)Nc3ccc(C#CCCO)cc31)[C@H]2c1ccc(OCCO)cc1,-0.0115 (inactive),0.473,4.32 (inactive),1.18 (inactive),0.588 (inactive),0.585 (inactive),0.034,1.11 (inactive),0.57 (inactive),0.951
CCCC=C(CCC)[C@@H](NS(=O)(=O)CC)c1ccccc1,-1.84 (inactive),0.443,0.19 (inactive),-0.0273 (inactive),-1.28 (inactive),0.716 (inactive),-0.259,-1.32 (inactive),-2.4 (inactive),2.02
O=C1CSC(c2cccc([N+](=O)[O-])c2)N1c1ccccc1 (stereo not given),0.0188 (inactive),0.0163,0.0361 (inactive),0.111 (inactive),0.708 (inactive),-0.139 (inactive),-0.0619,-0.276 (inactive),-0.0621 (inactive),0.509
COC(=O)C(CC#Cc1ccc2c(c1)[C@]1(C(=O)N2)[C@H](c2ccc(O)cc2)N2[C@H](c3ccccc3)[C@H](c3ccccc3)OC(=O)[C@H]2[C@@H]1C(N)=O)C(=O)OC,2.05 (inactive),-0.216,1.09 (inactive),1.58 (inactive),0.6 (inactive),1.3 (inactive),1.39,0.222 (inactive),0.356 (inactive),-0.453
COCCCNC(=O)[C@@]1(Cc2ccccc2CN=[N+]=[N-])N=C(c2ccc(OCCCO)cc2)O[C@H]1c1ccccc1N=[N+]=[N-],2.51 (inactive),0.0643,36.4 (active),30.8 (active),2.72 (inactive),3.1 (inactive),-0.0478,0.0139 (inactive),1.3 (inactive),-1.31
COc1cc(NN2C(C(O)c3ccc(I)cc3)C=CC3C(=O)N(C)C(=O)C32)cc(OC)c1OC (stereo not given),-0.0511 (inactive),0.125,0.318 (inactive),0.168 (inactive),1.59 (inactive),-0.374 (inactive),1.28,-2.45 (inactive),-4.04 (inactive),-2.92
C=CCOC(=O)[C@H]1[C@@H]2C(=O)O[C@@H](c3ccccc3)[C@@H](c3ccccc3)N2[C@@H](c2ccc(OCCOC(=O)[C@H]3C[C@H]4C(=O)N[C@@H](CCCCN(C)C)C(=O)N4[C@H]3c3ccc(O)cc3)cc2)[C@]12C(=O)Nc1ccccc12,-0.558 (inactive),1.13,-0.862 (inactive),0.332 (inactive),3.2 (inactive),0.522 (inactive),-0.259,2.21 (inactive),1.05 (inactive),0.576
COc1ccccc1CN1C(=O)c2ccccc2[C@](Cc2ccccc2I)(C(=O)NCCN2CCOCC2)[C@@H]1c1ccc(CO)cc1,0.117 (inactive),-0.181,9.62 (active),0.349 (inactive),-0.113 (inactive),-0.385 (inactive),1.39,-1.81 (inactive),0.454 (inactive),-0.824
CCN(CC)c1ccc(N2CC=CC34O[C@@H]5/C=C\CCCOC(=O)C5[C@H]3C(=O)N(CCCCCO)[C@@H]4C2=O)cc1 (stereo not given in full),-1.06 (inactive),-0.0479,1.03 (inactive),0.0039 (inactive),-0.656 (inactive),-0.28 (inactive),-0.486,0.516 (inactive),-0.21 (inactive),1.41
CCCCC(O)C1C=CC2C(=O)N(Cc3ccccc3)C(=O)C2N1n1cnnc1 (stereo not given),-1.18 (inactive),0.574,0.706 (inactive),-1.16 (inactive),0.662 (inactive),-1.85 (inactive),1.99,-3.33 (inactive),-2.04 (inactive),-3.3
C=C(COC)C(=O)CC[C@H](OC(=O)c1ccccc1-c1ccccc1C(=O)O)c1ccc(CO)o1,-0.093 (inactive),-0.0954,1.77 (inactive),0.404 (inactive),1.38 (inactive),0.161 (inactive),-0.121,-0.0961 (inactive),-0.0962 (inactive),-0.0437
CN(C)C(=O)[C@@]1(CCC(=O)OC(C)(C)C)N=C(c2ccc(OCCCO)cc2)O[C@H]1c1ccccc1N=[N+]=[N-],0.0366 (inactive),0.646,32.9 (active),32.2 (active),1.78 (inactive),3.02 (inactive),-0.192,-3.57 (inactive),0.0136 (inactive),-1.97
Cc1cc(C)c(C(O)C2C=CC3C(=O)N(c4ccccc4)C(=O)C3N2Nc2ccccc2)c(C)c1 (stereo not given),-0.687 (inactive),0.157,1.72 (inactive),1.23 (inactive),0.244 (inactive),1.44 (inactive),-0.824,-1.56 (inactive),-3.06 (inactive),-3.17
COC(=O)c1c(CC[C@@H](CO)NC(=O)N[C@@H](C)Cn2cc(C3(O)CCCC3)nn2)oc(C(C)=O)c1C(=O)OC,-0.274 (inactive),0.0561,1.88 (inactive),-0.8 (inactive),0.816 (inactive),-1.45 (inactive),2.2,-2.54 (inactive),-1.84 (inactive),-2.35
C/C=C/[C@@H](CCn1cc([C@H](O)c2ccccc2)nn1)[Si](C)(C)c1ccc(OC)cc1,0.703 (inactive),0.121,5.3 (inactive),1.06 (inactive),2.04 (inactive),0.473 (inactive),0.201,0.257 (inactive),-0.182 (inactive),-2.21
CC(C)CNC(=O)[C@@]1(C)c2ccccc2C(=O)N(Cc2ccccc2)[C@H]1c1ccc(CO)cc1,-0.743 (inactive),-0.16,3.11 (inactive),0.122 (inactive),0.709 (inactive),0.0589 (inactive),0.11,-0.912 (inactive),0.0265 (inactive),-1.13
COc1ccc([Si](C)(C)[C@@H]2[C@@H](CC(=O)N3Cc4ccccc4C[C@H]3CO)O[C@]3(C(=O)N(Cc4cccc(N5CCCCC5=O)c4)c4ccccc43)[C@H]2C)cc1,-0.261 (inactive),-0.147,4.07 (inactive),1.27 (inactive),1.64 (inactive),0.867 (inactive),0.297,-1.63 (inactive),0.265 (inactive),0.805
COCCOC(=O)N1C(=O)[C@@]2(c3cc(C#CCCO)ccc31)[C@H](c1ccc(OCCO)cc1)N1[C@H](c3ccccc3)[C@H](c3ccccc3)OC(=O)[C@H]1[C@@H]2C(=O)N1CCc2cc(OC)c(OC)cc2C1,0.526 (inactive),0.777,3.2 (inactive),1.67 (inactive),0.226 (inactive),1.1 (inactive),-0.354,0.898 (inactive),1.01 (inactive),1.23
COCCCNC(=O)[C@@]1(Cc2ccccc2I)c2ccccc2C(=O)N(Cc2ccccc2Cl)[C@H]1c1ccc(CO)cc1,0.437 (inactive),-0.0346,5.51 (inactive),0.303 (inactive),0.65 (inactive),0.13 (inactive),0.984,0.374 (inactive),-0.881 (inactive),-2.14
Cc1ccccc1C(O)C1C=CC2C(=O)N(Cc3ccccc3)C(=O)C2N1n1cnnc1 (stereo not given),-0.534 (inactive),0.0722,1.4 (inactive),1.2 (inactive),0.341 (inactive),0.927 (inactive),-0.29,-0.4 (inactive),0.1 (inactive),0.067
